# Bioassay records from PubChem BioAssay.
# Coupling enz = inhibits coupling enzyme system, counter-screen for aldolase hits; coupling enzyme system counterscreen, AmpLite Red fluorescence; activity change, negative = inhibition, % at 58.2 µM, hits read low; 0.67% of 290,000 active; in the data active = activity change below about -30%
#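 First, compound is pin-transferred into glyceraldehyde-3-phosphate coupling-enzyme reagent at 57.5 uM final and held 10 min at RT. Next, substrate, coupling system and AmpLite Red are added. After 20 min RT, fluorescence (525/598 nm) is read.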
# USP1-UAF1 inh = blocks the human USP1/UAF1 deubiquitinase complex; O94782; recombinant USP1/UAF1, Ub-Rhodamine cleavage fluorescence; Potency, µM (titrated, usually from 57.1 µM), for the others: top-dose activity change, negative = inhibition, most hits filed as inhibitors; 0.23% of 390,000 active; active = well fitted inhibition curve with a large enough effect; inconclusive = small, poorly fitted or top-dose-only effect; inactive = no such curve, though single readings can be large or run the other way; note: potency is the fitted concentration of half-maximal effect; nearly all actives have a fitted effect of over 60% in size
#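 USP1/UAF1 complex (1 nM) preincubated 15 min at room temperature with compound, then Ub-Rho substrate (150 nM final) added. Kinetic fluorescence at 480/540 nm over 6 reads at 60 s intervals; 50 mM HEPES pH 7.8, 0.5 mM EDTA, 0.1 mg/ml BSA, 1 mM TCEP, 0.01% Tween-20.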
# KCNH2 WT inh = KCNH2 (human, wildtype) channel inhibition; Q12809; AID 720551; 0.37% of 340,000 active; U2OS, BacMam KCNH2, thallium flux FluxOr; active compounds read low; activity change, % at 1.84 µM;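 active = maximum activity change below -70%; inconclusive = maximum activity change between -70% and -50%; inactive = maximum activity change above -50%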
# Target sequence (Q12809 whole entry, looked up): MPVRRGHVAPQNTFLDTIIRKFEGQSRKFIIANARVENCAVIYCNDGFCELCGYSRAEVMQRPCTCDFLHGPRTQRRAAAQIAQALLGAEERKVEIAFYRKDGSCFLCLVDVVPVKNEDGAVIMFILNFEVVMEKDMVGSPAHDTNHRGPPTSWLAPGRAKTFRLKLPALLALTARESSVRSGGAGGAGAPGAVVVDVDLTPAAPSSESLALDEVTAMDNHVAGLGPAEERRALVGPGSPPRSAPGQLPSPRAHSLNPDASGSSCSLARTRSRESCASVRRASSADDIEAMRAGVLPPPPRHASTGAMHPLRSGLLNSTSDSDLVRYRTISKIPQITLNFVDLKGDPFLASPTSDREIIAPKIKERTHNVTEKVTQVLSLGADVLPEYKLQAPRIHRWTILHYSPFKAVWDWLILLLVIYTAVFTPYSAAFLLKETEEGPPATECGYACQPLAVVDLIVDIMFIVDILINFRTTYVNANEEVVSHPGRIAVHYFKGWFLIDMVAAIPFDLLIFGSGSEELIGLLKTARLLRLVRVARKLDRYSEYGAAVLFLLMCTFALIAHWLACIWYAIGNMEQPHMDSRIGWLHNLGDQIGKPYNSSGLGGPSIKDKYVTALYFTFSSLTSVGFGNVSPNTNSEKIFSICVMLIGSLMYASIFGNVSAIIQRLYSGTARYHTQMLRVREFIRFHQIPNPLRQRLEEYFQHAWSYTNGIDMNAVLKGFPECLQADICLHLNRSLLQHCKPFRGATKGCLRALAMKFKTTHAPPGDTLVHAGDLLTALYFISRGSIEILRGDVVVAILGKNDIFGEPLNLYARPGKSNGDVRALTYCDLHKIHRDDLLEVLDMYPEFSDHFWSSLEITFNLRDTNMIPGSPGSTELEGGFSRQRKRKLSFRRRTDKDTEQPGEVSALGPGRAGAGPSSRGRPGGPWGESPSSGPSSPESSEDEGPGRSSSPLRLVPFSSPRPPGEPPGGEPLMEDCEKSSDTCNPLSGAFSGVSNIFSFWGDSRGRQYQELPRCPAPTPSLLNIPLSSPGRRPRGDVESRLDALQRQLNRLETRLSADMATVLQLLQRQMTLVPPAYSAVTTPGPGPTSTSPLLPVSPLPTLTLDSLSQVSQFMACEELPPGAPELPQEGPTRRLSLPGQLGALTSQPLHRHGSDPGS
#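 U2OS cells were transduced with wild-type KCNH2 virus (2.03 x 10^8 / mL) for 4 h at room temperature, then cultured overnight at 37 C. Thallium flux was read with FluxOr dye. Rate constants were normalized to DMSO controls.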
# KCNH2 3.1 block = inhibitors of human KCNH2 3.1 potassium channel isoform; 0.95% of 340,000 active; U2OS KCNH2 3.1, thallium flux FluxOr; active compounds read low; activity change, % (tested at about 1.8 µM); AID 720553;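 active = maximum activity change below -70%; inconclusive = maximum activity change from -70% to -50%; inactive = maximum activity change above -50%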;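 note: thallium influx rate constant from kinetic fluorescence after stimulation buffer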
#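 FluxOr-based Tl+ influx in U2OS cells transduced with KCNH2 3.1 virus; rate constants normalized to DMSO controls.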
# Giardia kill = kills Giardia lamblia; activity change, % at 7.66 µM, hits read low; AID 540267; Giardia lamblia trophozoite viability; 0.15% of 340,000 active; in the data active = activity change below about -80%; inconclusive = between about -30% and that limit;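 note: parasites exposed to compound for two days anaerobically before the ATP read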
#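 ATP-content bioluminescence gauges trophozoite survival. Cells (100/well) receive compound and incubate anaerobically for 48 hrs at 37 deg C; detection reagent follows for 15-30 min at room temperature.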
# * marks the source's active call; other numbers are inactive results; u = inconclusive; x = no result given. Sampled rows, rich in hits. Any-hit rate of the full collection: about 1.7%. % is set by controls: 0 for no effect and ±100 for the full control effect.
SMILES,Coupling enz,USP1-UAF1 inh,KCNH2 WT inh,KCNH2 3.1 block,Giardia kill
Cc1cccc(-c2nn(C(=S)Nc3ccccc3)cc2-c2ccnc3ccccc23)n1,-13,x,x,x,x
CCOc1cc(C)cc2oc(=O)cc(-c3ccccc3)c12,-1,-15%,-2,-32,-8
COc1ccc2c(c1)c1c(c(=O)n(-c3cccc(C)c3)c(=O)n1CC(=O)N1CCCC1)n2C,x,-14%,x,x,x
CCOc1cc(/C=C/C(=O)c2ccc(OC)c(CN3CCOCC3)c2)cc(Br)c1O,2,35µM*,-8,-1,-16
CN1N/C(=C\c2ccccc2)N=C2C(=O)N(C)C(=O)N=C21,x,x,x,x,-105*
CCn1cc(/C=C/c2cc[n+](C)cc2)c2ccccc21,-25,u,-4,4,15
CC(C)=C(NC(=O)c1ccccc1Cl)C(=O)NCCc1nc2ccccc2[nH]1,x,u,26,22,x
Cc1ccc(C)c2[nH]c(=O)c(CCNS(=O)(=O)c3ccccc3)cc12,0,-7%,0,15,-6
Oc1ccc(C=Nc2ccc3ncccc3c2)c(O)c1,-52*,x,x,x,x
COc1cc(OCc2ccccc2)c(C(=O)/C=C/c2ccc3c(c2)OCO3)c(OC)c1OC,x,-24%,10,-11,-10
COc1cc(OC)cc(-c2nnc(NC(=O)CCS(=O)(=O)c3ccc(F)cc3)o2)c1,x,-3%,0,-75*,12
Cc1ccc(-n2nc(C)c3c(C)cc(=O)n(CC(=O)Nc4ccc(Br)cc4F)c32)cc1,x,-26%,x,x,x
c1ccc(-n2cnc3cc(NCc4ccncc4)ccc32)cc1,-42*,-7%,13,1,2
CC(C)C[C@H]1CN=C(Nc2ccccc2)N1CCCC1CCCCC1,-2,-23%,9,-41,-6
COc1ccc(OC)c(NC(=O)COC(=O)c2ccc(S(=O)(=O)N3CCCCC3)cc2)c1,x,-21%,13,-5,x
Cc1nnc(C)c2c(C)n(-c3ccccc3N)c(C)c12,-40*,-16%,5,-1,12
CCOc1ccc2nc(NC(=O)CN3CCC(n4nnc5cc(C(F)(F)F)ccc54)CC3)sc2c1,-10,-24%,-2,-79*,-2
C=CCn1c(C)c(/C=C/c2cc[n+](C)cc2)c2ccccc21,-1,35µM*,-1,19,23
Cc1ccc(S(=O)(=O)N2CCN(C)CC2)c(C)c1N(C)S(=O)(=O)c1ccc(Cl)cc1,-1,-2%,-4,-94*,7
CCc1nnc(NC(=O)c2cc(=O)c3cc(C)c(C)cc3o2)s1,x,-8%,x,x,x
Cc1nn(-c2ccccc2)c(C)c1C(=O)OC(C)C(=O)Nc1ccc(C(N)=O)cc1 (configuration not stated),x,u,-2,4,0
Cc1ccsc1C(=O)C1CCCN(Cc2cccn2-c2ccc(Cl)cn2)C1 (configuration not stated),7,-5%,-107*,-15,-7
NC(=O)c1ccc(N=Cc2c(O)ccc3ccccc23)cc1,x,u,4,-7,-14
Nc1cc2nn(-c3ccccc3)nc2cc1Cl,-44*,u,1,14,3
Cc1ccccc1C1=C/C(=C(\SS/C(C(=O)c2ccc(OCC(=O)O)c(Cl)c2Cl)=C2\C=C(c3ccccc3C)SS2)C(=O)c2ccc(OCC(=O)O)c(Cl)c2Cl)SS1,x,32µM*,-5,2,16
SMILES,Coupling enz,USP1-UAF1 inh,KCNH2 WT inh,KCNH2 3.1 block,Giardia kill
CC(=O)/C(=N\Nc1ccc(Cl)cc1)Sc1nnc(-c2ccccc2)n1-c1ccccc1,-3,-9%,-2,5,-2
O=C(CSc1nnc(-c2ccccc2)o1)c1cccc([N+](=O)[O-])c1,x,-25%,x,x,x
Cc1ccc(S(=O)(=O)CC(=O)Nc2ncc([N+](=O)[O-])s2)cc1,6,u,-2,-5,-84*
Cc1ccc(CNC(=O)c2cc3c(=O)n4ccccc4nc3n(CC3CCCO3)c2=N)cc1 (configuration not stated),0,-18%,-24,-71*,2
COc1ccc(/C=N/NC(=O)c2nn(-c3ccc(Cl)cc3)c(=O)c3c(N)scc23)cc1,-26,u,15,10,-1
NC(=O)c1oc2ccccc2c1NC(=O)c1ccc([N+](=O)[O-])o1,-3,-21%,-7,1,-88*
CCOC(=O)c1[nH]c2ccccc2c1NC(=O)c1ccc(C)c(C)c1,x,-15%,x,x,x
c1csc(CNc2ccnc(-c3ccc4c(c3)OCO4)n2)c1,-13,x,x,x,x
Oc1ccc(C=NNC(=S)Nc2ccc(F)cc2)c(O)c1,x,-15%,-2,-4,8
CC(C)c1cc[n+](-c2nc([O-])sc2C=O)cc1,-40*,-20%,0,-5,-2
O=C1/C(=C\c2ccccc2)CN(C(=O)CCN2CCCCC2)C/C1=C/c1ccccc1,x,-15%,-17,-75*,9
CC(c1nccs1)N(C)C(=O)CCc1nnc(-c2ccc(-c3ccccc3)cc2)o1 (configuration not stated),3,-17%,-138*,-161*,22
CN1c2ccccc2C(C)(C)C12C=Nc1c(ccc3ccccc13)O2 (configuration not stated),-78*,u,-11,-8,11
CCC(=O)c1ccc(OCC(O)CN2CCN(C(c3ccccc3)c3ccccc3)CC2)cc1 (configuration not stated),2,-13%,-88*,-98*,1
O=C(CNC(=O)C(c1ccccc1)c1ccccc1)OCC(=O)c1cccc2ccccc12,x,x,x,x,-24
O=C(/C=C/c1ccccc1)NC(=S)Nc1ccc(CN2CCOCC2)cc1,-1,-14%,0,-85*,-4
N#Cc1cc(-c2ccc(Cl)cc2)cnc1Sc1ccccc1,0,-12%,8,-79*,-9
COc1cc(CN2CCCC(C)C2)ccc1OCc1ccccc1 (configuration not stated),-1,u,31,-85*,-19
Cc1ccc(CN=Cc2[nH]c3ccc(Br)c(Cl)c3c2O)cc1,-40*,u,-5,-15,8
O=C(NCCO)/C(=C\c1cccc([N+](=O)[O-])c1)NC(=O)c1cccs1,x,u,-5,-1,x
COc1ccc(C)cc1-n1cnc2cc(C(=O)NC3CCCC3)ccc21,x,-3%,x,x,x
Cc1ccc2oc(=O)c3cc(C(=O)NCCCOC(C)C)sc3c2c1,x,-24%,x,x,x
Cc1cc(CN2C(=O)c3ccccc3C2=O)cc(N2CCOCC2)c1,2,-5%,-294*,5,3
O=C(CSCc1ccc(F)cc1)N1CCc2c([nH]c3ccccc23)C1c1ccccc1 (configuration not stated),x,-18%,x,x,x
COc1ccccc1NC(=O)CN1CCN(CC(=O)Nc2ccc(OCc3ccccc3)cc2)CC1,0,2%,-25,-79*,2
CCOC(=O)Cc1c(C(=O)OCC)nnc2c(-c3ccccc3)c(C)nn12,x,-19%,x,x,x
CCOC(=O)CSc1nc2ccc(N3CCOCC3)cc2c(=O)n1Cc1ccccc1,-32*,-9%,5,-10,5
